# From PubChem BioAssay AID743287 (Broad Institute, 2014)
# Screen size: about 370,000 compounds; about 2,300 (0.62%) were called active.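 Rule for the calls: active = lowest replicate activation of at least 40%, so every replicate reaches that level; inactive = the rest.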 Shown is part of a subset that was picked to be rich in actives.
# Test: primary screen for activators of insulin secretion dependent on glucose, INS-1E cells, GLuc reporter luminescence (AID 743287);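 note: 0% = median of neutral control wells and 100% = median of IBMX positive control wells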
# Settings: INS-1E GLuc reporter insulin secretion, 2-3 h, at 16.6 µM, stronger effect = higher value
row,SMILES,activation
1,CCCCOC(=O)c1ccc(NC(c2ccc(C)cc2)P(=O)(OC)OC)cc1 (configuration not stated),-63.4% (inactive)
2,Cc1ccc(CSc2nc3[nH]ncc3c(=O)[nH]2)cc1,23.2% (inactive)
3,COc1ccc2c3c([nH]c2c1)[C@H](CO)N(Cc1nccs1)CC31CCN(Cc2ccncc2)CC1,3% (inactive)
4,COC(=O)c1ccc(C(=O)Nc2cc(Cl)ccc2Cl)cc1NC(=O)c1ccccc1C,82.6% (active)
5,COc1ccccc1S(=O)(=O)N[C@@H]1C=C[C@H](CC(=O)NCc2cccc(F)c2)O[C@H]1CO,10.3% (inactive)
6,O=C(C1CCCC1)N1CC2(C1)[C@H](c1ccccc1)[C@H](CO)N2CCC(F)(F)F,-20.6% (inactive)
7,COc1ccc(C(=O)N(C)Cc2ccc(OC)c(OC)c2OC)cc1S(=O)(=O)N1CCOCC1,-3.04% (inactive)
8,COc1ccc(CN2CCOC2=O)cc1OC,59.2% (active)
9,O=C(NC[C@@H]1[C@@H](c2ccccc2)[C@@H](CO)N1Cc1ccccn1)C1CCC1,1.69% (inactive)
10,COc1ccc(CCNC(=O)CCc2ccccc2O)cc1OC,55.3% (active)
11,CCOc1ccc(/C=N/NC(=O)CSc2ccccn2)cc1O,47.7% (active)
12,Cc1ccccc1-c1ccc([C@H]2[C@H](CO)N3C(=O)CN(C(=O)c4cccnc4)C[C@@H]23)cc1,4.01% (inactive)
13,CCSc1ncnc2c(C#N)c3n(c12)CCCCC3,47.4% (active)
14,COc1cccc(-c2ccc(C#N)c(SCC(=O)NCCc3ccc(Cl)cc3)n2)c1,108% (active)
15,COc1ccc(S(=O)(=O)N2CCOCC2)cc1NC(=O)Cc1c(F)cccc1Cl,-12.7% (inactive)
16,CN(C)C(=O)[C@@H]1[C@@H](CO)[C@@H]2Cn3c(cccc3=O)[C@H]1N2C(=O)c1ccc(F)cc1,7.45% (inactive)
17,Cc1ccc(-c2ccc3c(c2)O[C@@H](CN(C)C(=O)NC(C)C)[C@@H](C)CN([C@H](C)CO)S3(=O)=O)cc1,4.12% (inactive)
18,COc1ccc(CNC(=O)COC(=O)c2ccc(C)c(S(=O)(=O)N3CCOCC3)c2)cc1OC,16.8% (inactive)
19,C[C@H](CO)N1C[C@H](C)[C@H](CN(C)S(=O)(=O)c2ccccc2)Oc2ccc(NC(=O)Cn3cnnn3)cc2C1=O,12.8% (inactive)
20,NC(=O)COc1ccccc1C(=O)NC12CC3CC(CC(C3)C1)C2,17.8% (inactive)
21,C[C@H](CO)N1C[C@H](C)[C@H](CN(C)S(C)(=O)=O)Oc2ncc(C3=CCCC3)cc2C1=O,23.9% (inactive)
22,CCn1c(C)cc(=O)cc1-c1ccc(Cl)cc1,9.35% (inactive)
23,CCCCCc1c(Cc2ccccc2)ncn1CCc1ccccc1OC,70% (active)
24,CO[C@@H]1CN(C)C(=O)c2cc(NC(=O)c3cccc(Oc4ccccc4)c3)ccc2OC[C@H](C)NC[C@@H]1C,-6.99% (inactive)
25,CNc1nc(-c2ccccc2)cc(-c2ccccc2)n1,50.3% (active)
26,COc1ccc(CCNC(=O)CS(=O)(=O)Cc2nc(-c3ccc(C)cc3)oc2C)cc1OC,-11.8% (inactive)

row,SMILES,activation
1,O=c1[nH]c2ccccc2n1C1CCN(CCOc2ccccc2)CC1,-4.23% (inactive)
2,CCC(=O)N1C[C@H](C)[C@H](OC)CN(C)C(=O)c2ccc(NC(=O)Nc3ccc(Cl)cc3)cc2OC[C@H]1C,-31.9% (inactive)
3,COC(=O)C1=C(C)NC(=S)NC1c1ccc(OC)cc1 (configuration not stated),140% (active)
4,CCCNC(=O)N1CC(=O)N2[C@H](CO)[C@H](c3ccc(C#Cc4cccc(OC)c4)cc3)[C@H]2C1,-24.3% (inactive)
5,C[C@H]1CN([C@@H](C)CO)C(=O)c2cc(NC(=O)Cc3cn(C)c4ccccc34)ccc2O[C@@H]1CN(C)Cc1ccc(Cl)c(Cl)c1,7.56% (inactive)
6,C/C=C/c1ccc(C2[C@H]3CNC[C@@H]2N3CC2CCOCC2)cc1 (some centres not stated),8.12% (inactive)
7,CCOC(=O)c1cc(S(=O)(=O)NCCc2ccc(OC)c(OC)c2)cn1C,13.8% (inactive)
8,COc1ccc(-c2ccccc2[C@H]2[C@@H](C#N)N(C(=O)C3CCC3)[C@@H]2CO)cc1,-4.21% (inactive)
9,CN(C)C(=O)[C@@H]1[C@@H](CO)[C@@H]2Cn3c(ccc(-c4ccccc4)c3=O)[C@@H]2N1CCC(F)(F)F,21.1% (inactive)
10,COc1ccc(CCNS(=O)(=O)c2ccc(Cl)s2)cc1OC,40.9% (active)
11,N#Cc1ccc(OCCCN2CCC(C(O)(c3ccccc3)c3ccccc3)CC2)c(F)c1,-32.8% (inactive)
12,Cc1ccc(S(=O)(=O)N(C)C[C@H]2Oc3c(NS(=O)(=O)c4ccc(Cl)cc4)cccc3C(=O)N([C@H](C)CO)C[C@@H]2C)cc1,11.6% (inactive)
13,C[C@@H]1CN([C@@H](C)CO)C(=O)c2cccc(N(C)C)c2O[C@H]1CN(C)S(=O)(=O)c1cccs1,4.92% (inactive)
14,O=C(COC(=O)c1ncc(Cl)c(Cl)c1Cl)NC1CCS(=O)(=O)C1 (configuration not stated),53.1% (active)
15,C[C@H](CO)N1C[C@H](C)[C@@H](CN(C)C(=O)Nc2cc(F)ccc2F)Oc2cc(C#CC3CC3)ccc2S1(=O)=O,-8.09% (inactive)
16,CC(C)NC(=O)N(C)C[C@H]1Oc2ccc(N(C)C)cc2CC(=O)N(C)C[C@@H]1C,0.073% (inactive)
17,CC(C)C(C(=O)NCc1ccco1)N(CC1CCCO1)C(=O)CNS(=O)(=O)c1ccc(F)cc1 (configuration not stated),47.3% (active)
18,CCOC(=O)C1(Cc2cccc(OC)c2)CCCN(C(=O)CCSC)C1 (configuration not stated),51.6% (active)
19,COCC(=O)Nc1ccc2c(c1)OC[C@H](C)NC[C@@H](C)[C@H](OC)CN(C)C2=O,-5.25% (inactive)
20,C[C@@H]1CN([C@H](C)CO)C(=O)c2cccc(NS(=O)(=O)c3cn(C)cn3)c2O[C@H]1CN(C)S(=O)(=O)c1ccc(Cl)cc1,12% (inactive)
21,CCCCCc1c(-c2ccc(OC)c(OC)c2)ncn1CCc1ccccc1OC,-29.6% (inactive)
22,CCc1nc2c(OCc3ccc(F)c(F)c3)cccn2c1N(C)C(=O)c1ccco1,-1.95% (inactive)
23,COc1cccc(NC(=O)CSc2nnc(Cc3ccc(OC)c(OC)c3)o2)c1,37.6% (inactive)
24,C[C@H](O)C#Cc1ccc2c(c1)O[C@H](CN(C)C(=O)C1CCCCC1)[C@@H](C)CN([C@H](C)CO)S2(=O)=O,4.13% (inactive)
25,CC1(C(=O)NS(=O)(=O)c2ccccc2)CCN1C(=O)C1CCCCC1 (configuration not stated),4.33% (inactive)
26,CC(C)(C)C(=O)c1c(N)[nH]c(C(=O)c2ccccc2)c1-c1ccc(F)cc1,0.681% (inactive)

row,SMILES,activation
1,COCCCNC(=S)N(Cc1ccccc1)Cc1ccc(F)cc1,-5.03% (inactive)
2,Cc1cccc(-c2c(NC(=O)c3ccco3)oc3ccc(Cl)cc3c2=O)c1,-13.2% (inactive)
3,Cc1cc(NCc2cccnc2)no1,-3.31% (inactive)
4,C[C@@H]1CCCCO[C@@H](CN(C)S(=O)(=O)c2cn(C)cn2)[C@H](C)CN([C@@H](C)CO)C(=O)c2cc(NC(=O)Nc3ccccc3)ccc2O1,20.9% (inactive)
5,C[C@@H]1CN(C)C(=O)c2cccc(N(C)C)c2O[C@H]1CN(C)S(C)(=O)=O,23.8% (inactive)
6,O=C(CSc1nc(C2CC2)nc2ccccc12)Nc1ccc2c(c1)OCCO2,43.1% (active)
7,Cc1ccc(C)c(NC(=O)C2CCCN2C(=O)OC(C)(C)C)c1 (configuration not stated),-3.08% (inactive)
8,CCC1OC(C2CC2)CC2=C1C(=O)OC(C)(C)O2 (configuration not stated),44.5% (active)
9,COc1ccc(COC(=O)c2n[nH]c3ccccc23)cc1F,-12.2% (inactive)
10,O=C(Nc1ccc(CN2CCOCC2)cc1)c1cc(Cl)ccc1Cl,-0.035% (inactive)
11,CC(C)NC(=O)Nc1ccc2c(c1)CC(=O)N(C)C[C@@H](C)[C@@H](CN(C)C(=O)OC(C)(C)C)O2,9.38% (inactive)
12,O=C(Nc1ccc(C(F)(F)F)cc1)N[C@@H]1CC[C@H](CC(=O)N2CCCCC2)O[C@H]1CO,-5.98% (inactive)
13,COc1ccc(CN2[C@@H](CO)[C@@H]3c4ccccc4N(C(=O)Nc4ccccc4)C[C@@H]32)cc1,-18.4% (inactive)
14,O=C(CSc1nnnn1C1CCCC1)Nc1ccc2c(c1)OCCO2,4.25% (inactive)
15,Nc1nc2c(Br)ccc(Br)c2cc1C(=O)NCCc1ccccc1,41.1% (active)
16,NC(Cc1ccccc1)c1csc(Nc2cc(Oc3ccccc3)ncn2)n1 (configuration not stated),-24.7% (inactive)
17,Cc1ccc(S(=O)(=O)N(C)C[C@@H]2Oc3ccc(NC(=O)C4CCCCC4)cc3CC(=O)N([C@@H](C)CO)C[C@H]2C)cc1,-11.4% (inactive)
18,CC(=O)N(C)C[C@@H]1Oc2ccc(N)cc2CC(=O)N(C)C[C@H]1C,-4.42% (inactive)
19,C=CCn1c(SCc2ccccc2)nc2c1c(=O)[nH]c(=O)n2C,52% (active)
20,O=C(CN1CCSCC1)N/N=C/c1ccc(F)cc1,-0.738% (inactive)
21,NC(Cc1ccc(F)cc1)c1csc(Nc2nncc3ccccc23)n1 (configuration not stated),-32.2% (inactive)
22,COC(=O)N1Cc2ccnnc2CC1c1ccccc1Br (configuration not stated),5.66% (inactive)
23,C[C@H]1CN([C@@H](C)CO)C(=O)Cc2cc(NC(=O)NC3CCCCC3)ccc2O[C@H]1CN(C)S(=O)(=O)c1ccccc1,-7.37% (inactive)
24,Cn1c(=O)oc2cc(S(=O)(=O)N3CCC(C(=O)Nc4ccc(OC(F)(F)F)cc4)CC3)ccc21,48.6% (active)
25,CN(C)C(=O)C[C@H]1CC[C@@H](NC(=O)Nc2cccc(F)c2)[C@H](CO)O1,3.3% (inactive)
